In PubChem BioAssay (EPA / NIEHS):
Values joined by “and” are separate entries in the source; they are usually repeats but may differ in a detail not shown here. Equal values may be shown once. A structure can be active in one record and inactive in another. Active and inactive are the calls of the source. Rule for the calls: active = hit-call score of the fitted dose curve at least 0.9, where 1 is the maximum; inactive = score below 0.9.

What was measured:
[1] = read-out: Epidermal growth factor receptor (EGFR), EGFR (gene 1956); experiment: BSK_BE3C_EGFR: BioMAP Diversity Plus: BE3C Assay for Epidermal growth factor receptor (EGFR) Biomarker Activity (AID 2284281); conditions: primary human bronchial epithelial cells
Outline: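 ELISA read-out of EGFR levels on human bronchial epithelial primary cells collected 24 h post-dosing. DMSO served as negative control and baseline for gain-of-signal fitting.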

KRT18 (gene 3875) = experiment: BSK_BE3C_Keratin818: BioMAP Diversity Plus: BE3C Assay for Keratin 818 Biomarker Activity (AID 2284282); conditions: primary human bronchial epithelial cells
Outline: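 In this multiplexed primary-cell system, bronchial epithelial cells were dosed and harvested at 24 h. Keratin 8/18 was determined by ELISA and analysed for increases over DMSO controls.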

[2] = read-out: Matrix Metallopeptidase 9 (MMP9), MMP9 (gene 4318); experiment: BSK_BE3C_MMP9: BioMAP Diversity Plus: BE3C Assay for Matrix Metallopeptidase 9 (MMP9) Biomarker Activity (AID 2284283); conditions: primary human bronchial epithelial cells
Outline: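 ELISA read-out of MMP-9 after 24 h compound exposure of human lung bronchial epithelial primary cells (BE3C). Fit in gain direction vs DMSO negative control; total protein by SRB in parallel cultures flagged overt cytotoxicity.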

[3] = read-out: Plasminogen activator inhibitor-1 (PAI1), SERPINE1 (gene 5054); experiment: BSK_CASM3C_PAI1: BioMAP Diversity Plus: CASM3C Assay for Plasminogen activator inhibitor-1 (PAI1) Biomarker Activity (AID 2284284); conditions: primary human coronary artery smooth muscle cells;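 note: PAI-1 protein level measured by ELISA 24 h after dosing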
[4] = read-out: Monocyte Chemoattractant Protein-1 (MCP1), CCL2 (gene 6347); experiment: BSK_hDFCGF_MCP1: BioMAP Diversity Plus: hDFCGF Assay for Monocyte Chemoattractant Protein-1 (MCP1) Biomarker Activity (AID 2284285); conditions: primary human foreskin fibroblasts
Outline: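 MCP-1 ELISA readout was taken 24 hours after dosing primary human dermal fibroblasts in the hDFCGF system, with DMSO as baseline. Parallel sulforhodamine B staining of total protein tracked overt cytotoxicity.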

[5] = read-out: Vascular cell adhesion molecule 1 (VCAM1), VCAM1 (gene 7412); experiment: BSK_IMphg_VCAM1: BioMAP Diversity Plus: IMphg Assay for Vascular cell adhesion molecule 1 (VCAM1) Biomarker Activity (AID 2284286); conditions: primary human endothelial cells with macrophages
Outline: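 ELISA read-out of VCAM-1 on venular endothelial cell/macrophage co-cultures at 24 h post-treatment, with DMSO as baseline and positive-direction fitting. Parallel sulforhodamine B total-protein staining (560 nm) served as the overt cytotoxicity measure.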

[6] = read-out: Intercellular Adhesion Molecule 1 (ICAM1), ICAM1 (gene 3383); experiment: BSK_hDFCGF_ICAM1: BioMAP Diversity Plus: hDFCGF Assay for Intercellular Adhesion Molecule 1 (ICAM1) Biomarker Activity (AID 2284287); conditions: primary human foreskin fibroblasts
Outline: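 ICAM-1 ELISA readout 24 h after dosing, DMSO as baseline, in human dermal foreskin fibroblast cultures. Cytotoxicity checked in parallel wells by SRB staining (0.1% SRB, 10% TCA fixation, 560 nm).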

[7] = read-out: TIMP metallopeptidase inhibitor 2 (TIMP2), TIMP2 (gene 7077); experiment: BSK_hDFCGF_TIMP2: BioMAP Diversity Plus: hDFCGF Assay for TIMP metallopeptidase inhibitor 2 (TIMP2) Biomarker Activity (AID 2284289); conditions: primary human foreskin fibroblasts
Outline: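 Primary human foreskin fibroblasts in the hDFCGF system, dosed for 24 h; TIMP-2 level measured by ELISA, fitted in the positive direction against DMSO; cytotoxicity checked in parallel by sulforhodamine B total protein staining.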

[8] = read-out: Interleukin-1 alpha (IL1a), IL1A (gene 3552); experiment: BSK_IMphg_IL1a: BioMAP Diversity Plus: IMphg Assay for Interleukin-1 alpha (IL1a) Biomarker Activity (AID 2284290); conditions: primary human endothelial cells with macrophages
Outline: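 IL-1α is quantified by ELISA at 24 h in the endothelial/macrophage IMphg co-culture, with gain of signal fitted relative to DMSO. Parallel SRB total-protein staining flags overt toxicity.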

CD40, CD40 (gene 958) = experiment: BSK_IMphg_CD40: BioMAP Diversity Plus: IMphg Assay for CD40 Biomarker Activity (AID 2284288); conditions: primary human endothelial cells with macrophages
Outline: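 ELISA read-out of cell-surface CD40 at 24 h in human venular endothelial cell/macrophage co-cultures. Activity fitted in the positive direction against DMSO; parallel SRB staining (560 nm) gauges overt cytotoxicity.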

Measured: AC50

O=C(O)C(F)(F)C(F)(F)OC(F)(F)F
not listed: CD40, CD40 (gene 958)
inactive: all other assays above

O=C(CC(=O)C(F)(F)C(F)(F)F)C(F)(F)F
not listed: CD40, CD40 (gene 958)
inactive: all other assays above

FC(F)(F)C(F)(F)C(F)(F)C(F)(F)CCI
inactive: all assays above

C=CC(=O)OCC(F)(F)C(F)(F)C(F)(F)C(F)(F)COC(=O)C=C
inactive: KRT18 (gene 3875) | [8]
active: [1] 7.87 µM and 14.5 µM | KRT18 (gene 3875) 10.7 µM | [2] 7.28 µM and 11.8 µM | [3] 53.7 µM and 53.4 µM | [4] 7.35 µM and 7.89 µM | [5] 30.4 µM and 23.4 µM | CD40, CD40 (gene 958) 18.8 µM and 25 µM | [7] 12.4 µM and 12.7 µM | [8] 30 µM

O=C(O)C(F)(F)C(F)(F)C(F)(F)F
not listed: CD40, CD40 (gene 958)
inactive: all other assays above

CCCCCCCCC(F)(F)C(F)(F)C(F)(F)C(F)(F)C(F)(F)C(F)(F)F
not listed: CD40, CD40 (gene 958)
inactive: all other assays above

FC(F)(F)C(F)(F)C(F)(F)C(F)(F)C(F)(F)CCI
not listed: CD40, CD40 (gene 958)
inactive: all other assays above

FC(F)(I)C(F)(F)C(F)(F)C(F)(F)I
inactive: [2] | [3] | [5] | CD40, CD40 (gene 958) | [7] | [8]
active: [1] 45.3 µM and 47.3 µM and 46.8 µM | KRT18 (gene 3875) 47 µM and 47.5 µM and 43.1 µM | [2] 56.5 µM and 55.2 µM | [3] 45.7 µM and 49.4 µM | [4] 52.1 µM and 46.6 µM and 47 µM | [5] 54 µM | [7] 46 µM

FC1CC(F)(F)C(F)(F)C1(F)F (configuration not stated)
inactive: all assays above

N=C(N)C(F)(F)C(F)(F)C(F)(F)C(F)(F)C(F)(F)C(F)(F)C(F)(F)F
inactive: [1] | KRT18 (gene 3875) | [2] | [3] | [4] | [5] | [7] | [8]
active: [4] 43.8 µM | [5] 41.4 µM | [7] 30 µM

FC(F)(F)C(F)(F)C(F)(F)C(F)(F)C(F)(F)C(F)(F)C(F)(F)I
not listed: CD40, CD40 (gene 958)
inactive: all other assays above

O=C(O)C(F)(F)C(F)(F)C(F)(F)C(F)(F)C(F)(F)C(F)(F)C(F)(F)C(F)(F)Cl
inactive: [3] | [7] | [8]
active: [1] 13.6 µM and 11.5 µM | KRT18 (gene 3875) 48.7 µM and 56 µM | [2] 42.9 µM and 40.4 µM | [4] 44.4 µM and 47 µM | [5] 48.5 µM and 45.7 µM | [6] 14.1 µM and 8.21 µM | CD40, CD40 (gene 958) 44.5 µM and 46.5 µM | [7] 6.54 µM

O=C(O)C(F)(F)C(F)(F)C(F)(F)C(F)(F)C(F)(F)C(F)(F)C(F)(F)C(F)(F)C(F)(F)C(F)(F)C(F)(F)C(F)(F)C(F)(F)F
inactive: [1] | KRT18 (gene 3875) | [2] | [3] | [4] | [5] | [6] | [7] | [8]
active: [2] 0.675 µM

CCCCC(CC)COP(=O)(O)OCC(CC)CCCC (configuration not stated)
active: [1] 26.3 µM and 20 µM | [2] 29.6 µM | [4] 32.2 µM
inactive: KRT18 (gene 3875) | [2] | [3] | [7]

O=C(Cl)C(F)(F)C(F)(F)C(F)(F)C(F)(F)C(F)(F)C(F)(F)C(F)(F)C(F)(F)F
active: [1] 39 µM and 43.6 µM and 45.5 µM | KRT18 (gene 3875) 47.8 µM and 43.9 µM and 46.8 µM | [2] 55.1 µM and 54.8 µM | [4] 49.5 µM and 46.4 µM | [5] 35.9 µM and 46.8 µM and 46.3 µM | [7] 1.59 µM
inactive: [3] | [4] | [7] | [8]

O=S(=O)(O)C(F)(F)C(F)(F)C(F)(F)C(F)(F)C(F)(F)C(F)(F)C(F)(F)F
not listed: CD40, CD40 (gene 958)
inactive: all other assays above

O=S(=O)(OCCOC(F)(F)F)C(F)(F)F
not listed: CD40, CD40 (gene 958)
inactive: all other assays above

O=C(O)C=C(C(F)(F)F)C(F)(F)F
active: [2] 10.8 µM | [4] 2.31 µM | [5] 30 µM
inactive: [1] | KRT18 (gene 3875) | [2] | [3] | [4] | [5] | CD40, CD40 (gene 958) | [7] | [8]

CCO[Si](CCC(F)(F)C(F)(F)C(F)(F)C(F)(F)C(F)(F)C(F)(F)F)(OCC)OCC
not listed: CD40, CD40 (gene 958)
inactive: all other assays above

OCC(F)(F)C(F)(F)C(F)(F)C(F)(F)C(F)(F)C(F)(F)F
active: [1] 48.7 µM | [4] 23 µM | [7] 42.2 µM
inactive: [1] | KRT18 (gene 3875) | [2] | [3] | [4] | [5] | [7] | [8]

FC(F)(F)C(F)(F)C(F)(F)C(F)(F)C(F)(F)C(F)(F)C(F)(F)C(F)(F)CCS
active: [4] 1.2 µM | [7] 0.0245 µM
inactive: [1] | KRT18 (gene 3875) | [2] | [3] | [4] | [5] | [6] | [7] | [8]

FC(F)(F)C(F)(F)C(F)(F)C(F)(F)C(F)(F)C(F)(F)CCS
inactive: all assays above

NC(=O)C(F)(F)C(F)(F)C(F)(F)C(F)(F)F
not listed: CD40, CD40 (gene 958)
inactive: all other assays above

O=C(O)C(F)(F)C(F)(F)C(F)(F)C(F)(F)C(F)(F)C(F)(F)C(F)(F)C(F)(F)C(F)(F)C(F)F
inactive: [1] | [3] | [5] | [7] | [8]
active: [1] 7.89 µM | KRT18 (gene 3875) 19.6 µM and 10.5 µM | [2] 14.2 µM and 10.6 µM | [4] 23.4 µM and 42 µM | [5] 52.7 µM

OCCCC(F)(F)C(F)(F)C(F)(F)C(F)(F)C(F)(F)C(F)(F)C(F)(F)F
active: [1] 20.4 µM and 47.3 µM | KRT18 (gene 3875) 50.6 µM and 48.5 µM | [2] 47.3 µM and 55.3 µM | [3] 45.3 µM and 48.2 µM | [4] 16.1 µM and 17.6 µM | [5] 54.6 µM | CD40, CD40 (gene 958) 42.5 µM and 53 µM | [7] 14.4 µM and 16.8 µM
inactive: [5] | [8]
